Measured values as given in ChEMBL document CHEMBL1157539, “Thousands of chemical starting points for antimalarial lead identification” (Nature, 2010).

Columns and labels:
Type in all cases: functional
Plasmodium falciparum [1] = assay: GSK_TCMDC: Inhibition of Plasmodium falciparum 3D7 in whole red blood cells, using parasite LDH activity as an index of growth. Test compounds present at 2uM
Plasmodium falciparum [2] = assay: GSK_TCMDC: Inhibition of Plasmodium falciparum Dd2 in whole red blood cells, using parasite LDH activity as an index of growth. Test compounds present at 2uM
HepG2 = assay: GSK_TCMDC: Percent inhibition of human HepG2 cell line. Test compounds present at 10uM.

Compound	Inhibition (Plasmodium falciparum [1]) [%]	Inhibition (Plasmodium falciparum [2]) [%]	Inhibition (HepG2) [%]
COc1ccc2ccc(F)c(CC(=O)N3CCOC(CNCc4cccc(-c5ccsc5)n4)C3)c2n1 (stereo not drawn)	92	1	1
Cc1c(C(=O)Nc2cc(Sc3ccc(F)cc3)cc([N+](=O)[O-])c2)sc2ncn(Cc3ccccc3F)c(=O)c12	98	45	2
COc1ccc(C=Cc2cc(=N)c3ccccc3[nH]2)cc1Br	100	88	55
Cc1c(C)n(C2CCCCC2)c2ncnc(OC3CCN(CC(=O)NC4CC4)CC3)c12	94	72	21
CC(C)(CNCc1ccc(F)c(F)c1)c1nc(-c2ccnc(N)n2)c(-c2ccc(Cl)c(O)c2)[nH]1.Cl	99	79	41
COc1ccc(NC(C)C(=O)Nc2ccc(Br)cc2)cc1S(=O)(=O)N1CCCCC1 (stereo not drawn)	99	97	2
CN(C)CCCNCc1ccc(-c2ccc(F)c(Cl)c2)o1.Cl	93	69	29
O=C(O)C(F)(F)F.c1ccc(CCNc2ccnc(Nc3ccc4[nH]nnc4c3)n2)cc1	100	95	33
Cl.OC(c1ccccc1)C1CN(CCC2CC3CCC2C3)CCC1(O)c1ccccc1 (stereo not drawn)	97	99	0
O=C(Nc1cccc(C(F)(F)F)c1)Nc1cc(F)c(F)cc1Cl	83	98	0
COc1ccc(Nc2ncc3c(-c4cccc(NC(=O)c5ccccc5)c4)c[nH]c3n2)cc1OC	100	95	54
